These results are taken from PubChem BioAssay (EPA / NIEHS).

“And” between values parts separate entries of the source, which are not always exact repeats. Identical values can stand only once. The source made the active and inactive calls. Rule for the calls: active = hit-call score of the fitted dose curve at least 0.9, where 1 is the maximum; inactive = score below 0.9.

The subject of this experiment is TTR (gene 7276). Nature of the experiment: CCTE_GLTED_hTTR_0.125uM: CCTE's human Transthyretin (hTTR) Inhibition Assay, with 0.125uM TTR, Great Lakes Toxicology and Ecology Division (GLTED) Lab (AID 2284431).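 Note: hits lower the fluorescence signal relative to DMSO baseline.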 In short, it runs like this:
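Probe-displacement format: chemicals competing for the T4 site release ANSA from 0.125uM TTR during a 2 h incubation, measured by fluorescence at 380 excitation and 475 emission.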
As a reminder, the AC50 is the concentration giving half of the maximal activity seen. Turning to `CC[C@H](c1ccc(O)cc1)[C@@H](CC)c1ccc(O)cc1`, the AC50 was 132 nM (active).

`CCCCCCCCC(=O)O`: the AC50 is 12400 nM (active).

For the compound `ClC1=C(Cl)C(Cl)(Cl)C(Cl)=C1Cl`, the concentration at half-maximal activity (AC50) was 7090 nM (active).

In the case of `O=C(O)Cc1cc(I)c(Oc2cc(I)c(O)c(I)c2)c(I)c1`, the AC50 was 10.4 nM (active).

On to `O=C(O)c1ccccc1C(c1ccc(O)cc1)c1ccc(O)cc1`, for which the AC50 is 3040 nM (active).

Regarding `NC(=O)N1C(=O)C(C(=O)c2cc(Cl)cs2)c2cc(F)c(Cl)cc21` (configuration not stated), the concentration at half-maximal activity (AC50) was 48.1 nM (active).

For the compound `NC(=O)N(O)[C@@H]1C=C[C@H](Oc2cccc(Oc3ccc(F)cc3)c2)C1`, the concentration at half-maximal activity (AC50) was 439 nM (active).

Consider `O=[N+]([O-])c1ccc(O)cc1`, for which the half-maximal activity concentration (AC50) is 6.47 µM (active) and 8.54 µM (active).

With `CC(C)(C)c1ccc(O)c(C(C)(C)C)c1`, the half-maximal activity concentration (AC50) is 9980 nM (active).

Regarding `CCCOC(=O)c1ccc(O)cc1`, the AC50 was 5010 nM (active).

Turning to `CCCCCCCCCCCCc1ccccc1S(=O)(=O)O`, the concentration at half-maximal activity (AC50) was 890 nM (active).

For the compound `CCc1ccc(CCOc2ccc(CC3SC(=O)NC3=O)cc2)nc1` (configuration not stated), the half-maximal activity concentration (AC50) was 392 nM (active).
